Laboratory results taken from PubChem BioAssay.
Activity calls are given as the source filed them. Unless noted, no rule for the calls is given here.

Assays:
[1] = compounds binding Alexa647 anti-His antibody – biochemical, small-molecule microarray, 635 nm fluorescence, artefact control for SMM control protein annotation, primary screen (AID 1128); conditions: higher = more signal;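 also: score merges feature fluorescence with signal-to-noise for each printed compound spot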
[2] = test system: Human papillomavirus type 1a E7 protein (residues 1-88); experiment: HPV1a E7 small-molecule binders, primary screen, biochemical, small-molecule microarray, residues 1-88, 635 nm (AID 1129); conditions: small-molecule microarray binding, fluorescence 635 nm; higher = more signal
[3] = target: Focal adhesion kinase 1 (Homo sapiens) (UniProt Q05397); experiment: PTK2 protein binding on printed compound slides – biochemical, small-molecule microarray, 635/667 nm fluorescence, BSA, DTT, primary screen (AID 1130); conditions: 635 nm fluorescence, higher = more signal;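 also: composite of spot emission at 667 nm and signal to noise over triplicate slides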
Sequence of Focal adhesion kinase 1 (Homo sapiens) (Q05397 whole entry, looked up): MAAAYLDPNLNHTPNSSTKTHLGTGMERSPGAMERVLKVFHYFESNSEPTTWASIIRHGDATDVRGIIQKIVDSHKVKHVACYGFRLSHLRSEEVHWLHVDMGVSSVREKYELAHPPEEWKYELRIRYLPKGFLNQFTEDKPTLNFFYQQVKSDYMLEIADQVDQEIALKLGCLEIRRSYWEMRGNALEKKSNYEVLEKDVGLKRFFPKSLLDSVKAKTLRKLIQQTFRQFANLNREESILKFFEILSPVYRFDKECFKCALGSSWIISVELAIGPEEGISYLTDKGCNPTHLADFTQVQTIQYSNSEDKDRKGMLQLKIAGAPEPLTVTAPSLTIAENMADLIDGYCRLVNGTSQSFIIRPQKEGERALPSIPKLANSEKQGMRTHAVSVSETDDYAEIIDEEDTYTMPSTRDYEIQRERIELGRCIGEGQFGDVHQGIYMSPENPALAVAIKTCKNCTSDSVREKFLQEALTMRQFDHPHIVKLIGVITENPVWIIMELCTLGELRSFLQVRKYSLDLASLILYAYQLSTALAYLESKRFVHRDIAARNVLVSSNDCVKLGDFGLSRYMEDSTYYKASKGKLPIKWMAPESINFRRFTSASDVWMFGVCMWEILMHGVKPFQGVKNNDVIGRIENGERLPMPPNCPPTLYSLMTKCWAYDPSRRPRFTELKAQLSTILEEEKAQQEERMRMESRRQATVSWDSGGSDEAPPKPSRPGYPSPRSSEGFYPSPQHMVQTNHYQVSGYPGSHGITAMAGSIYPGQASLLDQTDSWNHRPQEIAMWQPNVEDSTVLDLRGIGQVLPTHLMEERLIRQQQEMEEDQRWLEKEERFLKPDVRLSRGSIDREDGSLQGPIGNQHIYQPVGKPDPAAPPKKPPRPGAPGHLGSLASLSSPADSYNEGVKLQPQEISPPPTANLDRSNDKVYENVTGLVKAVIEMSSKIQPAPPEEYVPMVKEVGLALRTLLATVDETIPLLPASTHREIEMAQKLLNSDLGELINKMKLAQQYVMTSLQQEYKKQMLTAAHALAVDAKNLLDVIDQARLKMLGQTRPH

[4] = test system: Fibrinogen (Alexa647-labelled); experiment: Alexa647-fibrinogen binding to printed small molecules – biochemical, small-molecule microarray, 635/667 nm fluorescence, artefact control for SMM control-protein annotation, profiling panel (AID 1131); conditions: fibrinogen-A647 binding fluorescence, higher = more signal;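 also: z-score merges 667 nm fluorescence with per-spot signal-to-noise over triplicate slides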
[5] = target: Follistatin (Homo sapiens) (UniProt P19883); experiment: FST protein binding to printed compounds – biochemical, small-molecule microarray, 635/667 nm fluorescence, primary screen (AID 1132); conditions: 635 nm fluorescence, higher = more signal
Sequence of Follistatin (Homo sapiens) (P19883 whole entry, looked up): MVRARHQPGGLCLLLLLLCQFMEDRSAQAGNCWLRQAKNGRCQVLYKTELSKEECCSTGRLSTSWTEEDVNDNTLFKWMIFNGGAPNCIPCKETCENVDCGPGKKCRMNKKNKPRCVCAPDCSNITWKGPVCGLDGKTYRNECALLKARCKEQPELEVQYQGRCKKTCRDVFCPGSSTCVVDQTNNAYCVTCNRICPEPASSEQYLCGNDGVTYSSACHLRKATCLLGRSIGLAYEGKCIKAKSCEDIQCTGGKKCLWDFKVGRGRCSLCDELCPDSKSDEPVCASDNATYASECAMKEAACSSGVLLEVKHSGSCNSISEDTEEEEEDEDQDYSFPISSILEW

[6] = target: Fibroblast growth factor 2 (Homo sapiens) (UniProt P09038); experiment: basic fibroblast growth factor binding to printed compounds – biochemical, small-molecule microarray, 635/667 nm fluorescence, primary screen (AID 1133); conditions: FGF2, fluorescence 635/667, higher = more signal
Sequence of Fibroblast growth factor 2 (Homo sapiens) (P09038 whole entry, looked up): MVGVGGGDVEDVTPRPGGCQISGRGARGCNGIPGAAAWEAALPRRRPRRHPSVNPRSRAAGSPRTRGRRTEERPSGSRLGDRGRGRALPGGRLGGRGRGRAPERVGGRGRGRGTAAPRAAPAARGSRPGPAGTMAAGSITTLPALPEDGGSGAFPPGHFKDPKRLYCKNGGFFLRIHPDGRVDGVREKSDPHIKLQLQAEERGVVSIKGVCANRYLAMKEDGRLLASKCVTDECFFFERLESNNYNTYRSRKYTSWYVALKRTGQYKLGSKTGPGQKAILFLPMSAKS

[7] = JC-1 mitochondrial potential readout, lung cancer cells – cell-based, A549, JC-1 fluorescence, basal, 24 h, 100 nL, profiling panel (AID 1138); conditions: higher = more signal;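 also: A549 lung adenocarcinoma cells under basal conditions with no added stimulus; test concentration not given here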
Lefty1 = Lefty1 protein binding to printed compounds – biochemical, small-molecule microarray, 635/667 nm fluorescence, primary screen (AID 1139); conditions: fluorescence 635/667, higher = more signal
[8] = test system: wheat germ agglutinin (Triticum aestivum), Alexa647-labelled; experiment: Alexa647-WGA lectin binding to printed small molecules – biochemical, small-molecule microarray, 635/667 nm fluorescence, artefact control for SMM control-protein annotation, profiling panel (AID 1140); conditions: WGA-A647 binding, 635 nm fluorescence, higher = more signal;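 also: score merges 667 nm feature emission with signal to noise over triplicate slides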
[9] = target: Luciferin 4-monooxygenase (Photinus pyralis) (UniProt P08659); experiment: inhibition of purified Photinus pyralis luciferase – biochemical, luminescence, purified enzyme, 2006 set, primary screen (AID 1141); conditions: purified firefly luciferase, SteadyGlo luminescence, 30 min; higher = more signal, called active from +8 up or from −8 down;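 also: cell-free assay with purified firefly luciferase at 100 ng per well in PBS; test concentration not given here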
Sequence of Luciferin 4-monooxygenase (Photinus pyralis) (P08659 whole entry, looked up): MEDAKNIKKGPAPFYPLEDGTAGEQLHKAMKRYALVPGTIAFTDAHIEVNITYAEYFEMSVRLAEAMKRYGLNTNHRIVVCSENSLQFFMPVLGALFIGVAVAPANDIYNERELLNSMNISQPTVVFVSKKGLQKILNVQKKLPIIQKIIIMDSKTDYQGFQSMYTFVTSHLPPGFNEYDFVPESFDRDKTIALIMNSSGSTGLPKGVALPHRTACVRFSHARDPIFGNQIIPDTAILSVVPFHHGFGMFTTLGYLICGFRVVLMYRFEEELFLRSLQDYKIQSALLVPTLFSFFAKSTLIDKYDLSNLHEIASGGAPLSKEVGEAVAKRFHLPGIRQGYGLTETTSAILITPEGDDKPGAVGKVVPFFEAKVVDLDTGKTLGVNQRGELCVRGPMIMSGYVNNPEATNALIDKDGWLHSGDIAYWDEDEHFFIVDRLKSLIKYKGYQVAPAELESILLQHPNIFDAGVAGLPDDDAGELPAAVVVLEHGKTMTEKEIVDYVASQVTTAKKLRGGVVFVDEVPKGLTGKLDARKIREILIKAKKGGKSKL

[10] = test system: Wnt5a (protein binding on small-molecule microarray); experiment: small molecules binding Wnt5a protein – biophysical, small-molecule microarray, 635/667 nm fluorescence, primary screen (AID 1142); conditions: 635 nm fluorescence, higher = more signal;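 also: fluorescence read at 667 nm with signal to noise per printed feature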
[11] = ATP-based viability of Huh7 replicon cells – cell-based, CellTiter-Glo luminescence, basal, 48 h, cytotoxicity control for HCV replication inhibitor project, primary screen (AID 1143); conditions: higher = more signal, called active from +8 up or from −8 down;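 also: Huh7 hepatoma cells carrying a hepatitis C replication reporter with no stimulus; test concentration not given here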
[12] = Pseudomonas biofilm growth suppression – PAO1 strain, BacTiter-Glo luminescence, LB-PBS, primary screen (AID 1144); conditions: P. aeruginosa PAO1 biofilm, 12 h, higher = more signal
[13] = basal CRE-LacZ reporter activity in PC12 – cell-based, unstimulated, primary screen (AID 1145); conditions: no forskolin, luminescence, 4.5 h, higher = more signal, called active from +8 up or from −8 down
[14] = forskolin-driven CRE-LacZ activity in PC12 – cell-based, CRE-LacZ reporter, forskolin-stimulated, primary screen (AID 1146); conditions: luminescence, 4.5 h, higher = more signal, called active from +8 up or from −8 down;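 also: PC12 cells with 6xCRE LacZ reporter stimulated by forskolin 10 µM; beta-galactosidase reporter signal reflecting CREB driven transcription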
[15] = target: Streptavidin (Streptomyces avidinii) (UniProt P22629); experiment: compounds binding control protein streptavidin – biophysical, small-molecule microarray, 635/667 nm fluorescence, artefact control for SMM compound annotation, primary screen (AID 1147); conditions: higher = more signal;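 also: signal reflects streptavidin binding to arrayed compounds as a control protein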
Sequence of Streptavidin (Streptomyces avidinii) (P22629 whole entry, looked up): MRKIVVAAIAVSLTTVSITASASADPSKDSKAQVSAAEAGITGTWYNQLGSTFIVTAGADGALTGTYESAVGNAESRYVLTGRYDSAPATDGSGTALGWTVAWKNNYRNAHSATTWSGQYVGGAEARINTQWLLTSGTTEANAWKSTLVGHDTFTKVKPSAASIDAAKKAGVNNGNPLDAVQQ

[16] = probe aInhba binding on compound microarray – biochemical, small-molecule microarray, 635/667 nm fluorescence, primary screen (AID 1148); conditions: higher = more signal;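 also: score merges 667nm spot fluorescence with signal-to-noise for antibody binding to printed compounds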
Torsin-1A (Homo sapiens) [17] = target: Torsin-1A (Homo sapiens) (UniProt O14656); experiment: TOR1A wild-type binding on microarray – cell lysate, small-molecule microarray, lysate, 635/667 nm, primary screen (AID 1149); conditions: COS7 hTOR1A-WT lysate, 635 nm fluorescence, higher = more signal
Sequence of Torsin-1A (Homo sapiens) (O14656 whole entry, looked up): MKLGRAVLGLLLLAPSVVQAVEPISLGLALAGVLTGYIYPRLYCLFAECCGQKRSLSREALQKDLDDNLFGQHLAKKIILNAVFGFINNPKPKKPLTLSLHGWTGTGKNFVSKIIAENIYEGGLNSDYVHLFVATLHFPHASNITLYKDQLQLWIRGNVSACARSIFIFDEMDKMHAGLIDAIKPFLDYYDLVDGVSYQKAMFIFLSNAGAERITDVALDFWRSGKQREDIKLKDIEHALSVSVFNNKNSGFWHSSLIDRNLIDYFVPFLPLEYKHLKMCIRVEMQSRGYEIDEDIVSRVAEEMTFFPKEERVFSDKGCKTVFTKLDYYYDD

Torsin-1A (Homo sapiens) [18] = target: Torsin-1A (Homo sapiens) (UniProt O14656); experiment: torsin A mutant lysate binding on microarrays – cell lysate, small-molecule microarray, COS7 lysate, 635/667 nm fluorescence, primary screen (AID 1150); conditions: COS7 hTOR1A mutant lysate, 635 nm fluorescence, higher = more signal;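 also: score pools 667 nm emission and signal to noise measuring lysate protein binding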
[19] = test system: Sonic hedgehog protein (Shh); experiment: Sonic hedgehog microarray binding compounds – biochemical, small-molecule microarray, 635/667 nm fluorescence, primary screen (AID 1151); conditions: 635 nm fluorescence, higher = more signal;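 also: Shh protein binding to compounds spotted on small-molecule microarray slides; score combines spot fluorescence intensity with signal-to-noise across triplicate slides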

Row | Compound | composite z-score [1] | composite z-score [2] | composite z-score [3] | composite z-score [4] | composite z-score [5] | composite z-score [6] | z-score [7] | composite z-score (Lefty1) | composite z-score [8] | z-score [9] | composite z-score [10] | z-score [11] | z-score [12] | z-score [13] | z-score [14] | composite z-score [15] | composite z-score [16] | composite z-score (Torsin-1A (Homo sapiens) [17]) | composite z-score (Torsin-1A (Homo sapiens) [18]) | composite z-score [19]
1 | CCCC=C(CCC)[C@@H](NS(=O)(=O)c1ccccc1)c1ccc(C(F)(F)F)cc1 | 0.438 | 1.21 | 1.03 | 0.979 | 0.831 | -0.0779 | -1.64 | 0.219 | 0.72 | 2.08 (inactive) | 0.135 | -1.21 (inactive) | 0.514 (inactive) | 0.0007 (inactive) | 1.11 (inactive) | 1.33 | 0.105 | 0.354 | 0.56 | 0.0898
2 | C[C@@H]1ON(c2ccccc2)[C@H](c2ccccc2)[C@H]1C(=O)N1C(=O)OC[C@H]1Cc1ccccc1 | 0.39 | 0.569 | 0.507 | -0.178 | 0.586 | 0.375 | 2.24 | 0.675 | 0.237 | 0.549 (inactive) | -0.0187 | -1.04 (inactive) | -0.516 (inactive) | 0.951 (inactive) | 0.053 (inactive) | 1.9 | -0.0538 | 0.242 | -0.0355 | 0.637
3 | C=C(/C(=C/C[C@@H](OC(C)=O)c1ccccc1OCCO)c1cnc2ccccc2c1)C(C)C | 0.119 | -0.198 | 0.0328 | -0.571 | 1.17 | 1.48 | -0.111 | 1.58 | 1.05 | -0.557 (inactive) | 0.515 | -1.35 (inactive) | 0.362 (inactive) | 10.8 (active) | 0.982 (inactive) | -0.02 | 0.167 | 0.72 | 0.0714 | 1.81
4 | CC[C@@H]1[C@@H]2C3C(=O)N(CC)C(=O)C3CC(=O)[C@@H]2[C@H](c2ccc(C)cc2)N1S(=O)(=O)c1ccc(C)cc1 (stereo not given in full) | 0.189 | 1.2 | 0.381 | -0.826 | 0.573 | -0.415 | -0.0765 | 0.417 | 0.519 | 1.46 (inactive) | 0.513 | -3.1 (inactive) | -1.88 (inactive) | -0.424 (inactive) | -0.42 (inactive) | 0.492 | -0.0523 | -0.087 | 0.645 | 1.18
5 | [N-]=[N+]=NCc1ccccc1[C@H]1OC(c2ccc(OCCCO)cc2)=N[C@@]1(Cc1ccccc1)C(N)=O | 1.85 | 1.24 | 0.5 | 1.04 | 0.405 | -0.135 | 2.44 | -0.572 | 1.37 | -1.89 (inactive) | 0.765 | -1.18 (inactive) | -0.293 (inactive) | 0.479 (inactive) | -1.43 (inactive) | 2.31 | 0.278 | 0.217 | 0.65 | -1.13
6 | COc1ccc([Si](C)(C)[C@@H]2[C@@H](CCO)O[C@]3(C(=O)N(Cc4ccccc4)c4ccc(N5CCCCC5=O)cc43)[C@H]2C)cc1 | 1.47 | 1.17 | 1.61 | 0.734 | 1.13 | 0.634 | -0.167 | 0.788 | 0.184 | 0.0481 (inactive) | 0.271 | -8.08 (active) | -0.119 (inactive) | 8.84 (active) | -0.94 (inactive) | 0.583 | 0.0446 | -0.121 | 0.198 | 1.44
7 | CC(C)(C)OC(=O)CC[C@@]1(C(=O)N2CCCCC2)N=C(c2ccc(OCCCO)cc2)O[C@@H]1c1ccccc1CN=[N+]=[N-] | 3.24 | 1.21 | 1.26 | 1.03 | 1.04 | 0.0627 | 1.58 | 0.0215 | 1.35 | -0.931 (inactive) | 0.34 | -1.95 (inactive) | 0.37 (inactive) | 0.414 (inactive) | -0.284 (inactive) | 1.07 | 0.248 | 1.1 | 1.22 | -0.226
8 | CN(C)C(=O)[C@@]1(Cc2ccccc2N=[N+]=[N-])N=C(c2ccc(OCCCO)cc2)O[C@H]1c1ccccc1N=[N+]=[N-] | 1.85 | 1.19 | 0.921 | 0.887 | 1.01 | -0.118 | 2.01 | 0.16 | 0.98 | -2.25 (inactive) | 0.451 | -3.76 (inactive) | 1.19 (inactive) | 1.19 (inactive) | -1.97 (inactive) | 0.54 | 0.0028 | 0.761 | 0.776 | -0.536
9 | C=CCN1C(=O)[C@@]2(O[C@@H](CCn3cc([C@H](O)c4ccccc4)nn3)[C@H]([Si](C)(C)c3ccc(OC)cc3)[C@H]2C)c2cc(NC(=O)c3ccc(OC)cc3)ccc21 | 0.623 | 0.931 | 0.386 | 0.0475 | 0.987 | 0.518 | 0.763 | 0.628 | -0.191 | 0.427 (inactive) | 0.192 | -3.14 (inactive) | -0.527 (inactive) | 3.97 (inactive) | 0.35 (inactive) | 0.429 | -0.128 | -0.0041 | -0.0819 | 1.32
10 | C=CCOC(=O)[C@@H]1[C@H]2C(=O)O[C@H](c3ccccc3)[C@H](c3ccccc3)N2[C@H](c2ccc(OCCOC(=O)[C@H]3C[C@H]4C(=O)N[C@@H](Cc5ccccc5)C(=O)N4[C@H]3c3cccc(OCCO)c3)cc2)[C@@]12C(=O)Nc1ccc(I)cc12 | 1.51 | 1.2 | 0.819 | 0.464 | 1.42 | 1.72 | -1.37 | 1.33 | 0.548 | -3.65 (inactive) | 0.776 | -0.467 (inactive) | -0.787 (inactive) | 6.98 (inactive) | 11.6 (active) | 0.502 | 0.294 | 0.787 | 0.959 | 2.02
